In PubChem BioAssay AID1030 (National Center for Advancing Translational Sciences (NCATS), 2008):
Hit rate of the full screen: of about 220,000 compounds, about 16,000 (7.3%) were called active. About 25% were inconclusive and are not listed. Calls come from the whole dose curve; as a rule, active = well fitted inhibition curve with a large enough effect (not every such curve was filed as active); inconclusive = small, poorly fitted or top-dose-only effect, or another doubt; inactive = no such curve, though single readings can be large or run the other way. Only a selection was taken, and actives are over-represented in it overall.

target: Aldehyde dehydrogenase 1A1 (Homo sapiens) (UniProt P00352); experiment: qHTS Assay for Inhibitors of Aldehyde Dehydrogenase 1 (ALDH1A1); settings: Purified ALDH1A1, NADH fluorescence, propionaldehyde substrate; series mostly up to 75.3 µM; activity, negative = inhibition: at the top concentration;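 for activity, negative = inhibition: plate controls were no enzyme wells and a reference inhibitor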
Sequence (P00352 whole entry, looked up): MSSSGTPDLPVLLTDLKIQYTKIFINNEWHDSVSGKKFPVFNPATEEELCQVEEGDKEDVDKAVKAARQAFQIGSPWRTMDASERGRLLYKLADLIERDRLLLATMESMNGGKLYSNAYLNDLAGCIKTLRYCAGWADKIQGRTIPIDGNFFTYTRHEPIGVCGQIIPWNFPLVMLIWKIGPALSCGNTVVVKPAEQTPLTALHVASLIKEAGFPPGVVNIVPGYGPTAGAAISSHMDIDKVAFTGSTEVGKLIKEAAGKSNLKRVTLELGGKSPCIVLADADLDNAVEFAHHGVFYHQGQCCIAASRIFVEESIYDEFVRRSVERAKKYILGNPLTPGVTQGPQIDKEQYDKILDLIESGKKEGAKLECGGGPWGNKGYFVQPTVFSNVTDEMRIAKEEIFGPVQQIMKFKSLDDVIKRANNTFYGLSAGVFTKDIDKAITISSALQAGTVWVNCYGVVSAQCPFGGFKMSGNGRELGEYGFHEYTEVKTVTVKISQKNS
Potency is the fitted concentration of half-maximal effect.

| SMILES | Potency | activity, negative = inhibition |
| --- | --- | --- |
| CCOC(=O)C1CCc2nc3ccccc3c(=O)n21 (centres undefined) |  | 12.2% (inactive) |
| COc1ccc(C(=O)Oc2cc(/C=N/NS(=O)(=O)c3ccc(C)cc3)ccc2OC)cc1 |  | 4.16% (inactive) |
| COc1cccc(N(CC(=O)N2CCc3ccccc3C2)S(C)(=O)=O)c1 |  | 3.68% (inactive) |
| COC(=O)c1ccccc1NC(=S)NC(=O)c1ccccc1F |  | -1.81% (inactive) |
| CCOC(=O)c1c(N=CN(C)C)c(C#N)c2n1CCCC2 |  | -3% (inactive) |
| COc1ccc(C(=O)CN2C(=O)NC(C)(c3ccc(C)cc3)C2=O)cc1OC (centres undefined) |  | 8.24% (inactive) |
| Cc1sc2nc(CSCC(=O)Nc3c(Cl)cccc3Cl)[nH]c(=O)c2c1C |  | -7.94% (inactive) |
| CCc1cc2cc(OC)ccc2nc1SCC(=O)Nc1cc(OC)c(OC)cc1C(=O)O |  | -14.1% (inactive) |
| CCN1C(=O)/C(=C2\SC(N3CCCCC3)=NC2=O)c2ccccc21 | 10 µM (active) |  |
| Cn1c(=O)c2c(ncn2CC(=O)N/N=C/c2cn[nH]c2-c2ccc(F)cc2)n(C)c1=O |  | 9.19% (inactive) |
| CCOC(=O)c1c(NC(=O)c2ccc(N3CCOCC3)c([N+](=O)[O-])c2)sc(C)c1C |  | -13.7% (inactive) |
| CCCCN1CCNC1=S |  | 5.33% (inactive) |
| CC1=CC(=C(C#N)c2nc3ccccc3s2)C=C(C)N1c1ccc(F)cc1F |  | -9.49% (inactive) |
| O=C1NC(c2cccc(Cl)c2)Nc2ccccc21 (centres undefined) |  | 2.54% (inactive) |
| COc1ccc(-c2cc(C(=O)NCCCn3ccnc3)no2)cc1 |  | -6.09% (inactive) |
| COc1ccc(-c2nc3c(c4c2C[C@H](c2ccccc2)OC4)CN(C(=O)c2cccnc2)CC3)c(C)c1 | 0.355 µM (active) |  |
| Cc1cc(C)c2c(-n3cccc3)c(C(=O)NNS(=O)(=O)c3ccc(F)cc3)sc2n1 | 2.24 µM (active) |  |
| O=C(NCc1ccccc1Cl)C1CCCO1 (centres undefined) |  | 2.19% (inactive) |
| CCn1c(SCC(=O)NCC2CCCO2)nc2cc(S(=O)(=O)N3CCCCC3)ccc21 (centres undefined) |  | -10.7% (inactive) |
| CCN(CC)C(=O)N(CC)Cc1ccccc1 |  | 5.52% (inactive) |
| Cc1nnc(CN(C)Cc2cn[nH]c2-c2ccc(-c3ccccc3)cc2)o1 | 12.6 µM (active) |  |
| CN(c1ccc(OCC(=O)OCC(=O)Nc2cccc([N+](=O)[O-])c2)cc1)S(=O)(=O)c1ccc(F)cc1 |  | 2.62% (inactive) |
| CC(C)C1=CC2=CC[C@H]3[C@](C)(C(=O)O)CCC[C@]3(C)C2CC1 (some centres undefined) |  | -11% (inactive) |
| Cc1ccc(C(=O)OC(C)CN2CCOCC2)cc1 (centres undefined) |  | 0.589% (inactive) |
| CN1/C(=C\C(=O)c2cccnc2Cl)C(C)(C)c2ccccc21 |  | 3.43% (inactive) |
| CN(C)CCCN1C(=O)CSC1c1ccc([N+](=O)[O-])cc1 (centres undefined) |  | 4.08% (inactive) |
| O=C(CNC(=O)C(c1ccccc1)c1ccccc1)N/N=C\c1ccc2c(c1)OCO2 |  | 4.74% (inactive) |

| SMILES | Potency | activity, negative = inhibition |
| --- | --- | --- |
| CC(CNc1ccc([N+](=O)[O-])c2cccnc12)Nc1c([N+](=O)[O-])cc(C(F)(F)F)cc1[N+](=O)[O-] (centres undefined) |  | -0.123% (inactive) |
| CCCCCc1nnc(NC(=O)c2ccc(=O)n(C)n2)s1 |  | -0.796% (inactive) |
| O=C(COc1cccc(F)c1)Oc1ccc(C(=O)c2ccccc2)cc1 | 28.2 µM (active) |  |
| Cc1ccnc2nc(C(=O)OCC(=O)N(CC(C)C)CC(C)C)nn12 |  | -1.78% (inactive) |
| O=C(Nc1cccc2ncccc12)C(Cl)(Cl)Cl |  | 3.17% (inactive) |
| CN(NC(=O)C1CC(=O)N(c2ccccc2)C1)C1=NS(=O)(=O)c2ccccc21 (centres undefined) |  | 21.9% (inactive) |
| COc1ccc(C2=CC(c3cccc(OC)c3)n3nnnc3N2)cc1 (centres undefined) |  | 3.52% (inactive) |
| C=CCOC(=O)C1=C(C)NC(SCC(=O)OCC)=C(C#N)C1c1ccc(C)cc1 (centres undefined) |  | -12.5% (inactive) |
| Cc1ccc(Cl)cc1-c1ccc(/C=N/n2cnnc2)o1 |  | 2.14% (inactive) |
| COc1ccc(N2CCN(C(=O)CSc3nc4cc(OC)c(OC)cc4cc3C#N)CC2)cc1 | 14.1 µM (active) |  |
| O=C(CC12CC3CC(CC(C3)C1)C2)NCc1ccco1 |  | -7.67% (inactive) |
| CCOCCCNC(=O)C(=O)NCCCOCC |  | 8.26% (inactive) |
| C=CCn1c(=N)n(CC(O)COc2ccc(OC)cc2)c2ccccc21 (centres undefined) |  | -1.74% (inactive) |
| CC(C)(C)c1cc(P(=O)(c2ccccc2)c2ccccc2)ccc1O |  | 2.97% (inactive) |
| O=C(CSc1nc2c(cnn2-c2ccc(F)cc2)c(=O)[nH]1)N1CCCCCC1 | 0.126 µM (active) |  |
| C/C(=N\NC(=O)c1ccc(CSc2nc(C)cc(C)n2)cc1)C1CCCCC1 | 3.55 µM (active) |  |
| O=P(O)(O)C(O)c1ccc2ccccc2c1 (centres undefined) |  | 3.77% (inactive) |
| CCCCn1c(O)c(N=NC(=O)Cn2c(C(F)(F)F)nc3ccccc32)c2ccccc21 | 4.47 µM (active) |  |
| O=C(/C=C/c1cn(-c2ccccc2)nc1-c1ccc2c(c1)OCCO2)NCCCN1CCOCC1 |  | -2.09% (inactive) |
| C/C(=N/NC(=O)c1ccc(Br)o1)c1ccc(C)o1 |  | -10.1% (inactive) |
| O=C(N/N=C\c1cc(Br)c(Br)o1)C1COc2ccccc2O1 (centres undefined) | 17.8 µM (active) |  |
| C[C@H](NC(=O)c1ccccc1Cl)C(=O)OCCOc1cccc(Cl)c1 |  | 4.04% (inactive) |
| O=C(C(=O)N1CCc2ccccc2C1)c1c[nH]c2ccccc12 |  | -2.78% (inactive) |
| Oc1oc(-c2ccccc2Br)nc1/C=N/c1ccccn1 | 11.2 µM (active) |  |
| CCN(CC(=O)Nc1ccc2c(c1)OCCO2)Cc1cc(=O)oc2cc(C)c(C)cc12 | 10 µM (active) |  |
| C=Cn1c(C(=O)O)ccc1-c1ccc(OC)cc1 |  | -0.558% (inactive) |
| Cc1nn(C)c(C)c1S(=O)(=O)N1CCC(CO)(Cc2ccc(Cl)cc2)CC1 |  | 7.34% (inactive) |
